# Source: PubChem BioAssay (NCATS)
# Records with an inconclusive call do not appear. A call without a number means that no potency is given here. Activity calls are given as the source filed them. The call rests on the fitted dose curve; in most records, active means well fitted cell-killing curve with a large enough effect; inconclusive means small, poorly fitted or top-dose-only effect; inactive means flat fitted curve, though single readings scatter.
# Assay: qHTS of pediatric cancer cell lines to identify multiple opportunities for drug repurposing: Primary screen for RD cells (AID 1347104); further: nearly all actives have a fitted effect of over 55% in size
# Settings: RD rhabdomyosarcoma viability, CellTiter-Glo luminescence, 48 h; series mostly up to 46 µM
# Source text: Drug repurposing or repositioning has been offered as a strategy for drug development in oncology programs. This approach has special potential for childhood cancers and other rare or orphan diseases, where the expected return on new drug development has been a disincentive to pharmaceuticals. […] In this project we exploit the poly-pharmacology of drugs to discover new indications via phenotypic screening of a panel of 19 well-characterized cell lines derived from solid tumors seen in children and adolescents. The goal is to identify approved drugs with previously unrecognized anticancer properties that has the potential to reveal new mechanisms and biological processes involved in carcinogenesis or drug resistance. We employed a titration-based paradigm (quantitative high-throughput screening or qHTS), where all compounds were tested at multiple concentrations for their effect on cell viability. Concentration-response curves (CRCs) were derived directly from the primary screen, and both potency and efficacy values were used to identify compounds with robust bioactivity profiles. We screened the NIH Chemical Genomics Center (NCGC) Pharmaceutical Collection (NPC) and Mechanism Interrogation Plate (MIPE) small molecule collections of approved and investigational compounds against these cell lines; and measured metabolically active cells after 48 hours of compound treatment as a proxy for cell viability. […] Assay Submitter: Nathalia J. Martinez, National Center for Advancing Translational Sciences, National Institutes of Health, Rockville, MD, USA; email: natalia.martinez@nih.gov Shen, M et al. Quantitative high-throughput phenotypic screening of pediatric cancer cell lines identifies multiple opportunities for drug repurposing. Oncotarget 2017 Dec 19;9(4):4758-4772. PMID 29435139.
# The cells were obtained from University of North Carolina (UNC), Pediatric Preclinical Testing Program (PPT), and Coriell Institute (CI). qHTS cell viability assay: Cells were assayed in growth media at a density of 500-1,000 cells/well. Five microliters of cells were dispensed into 1,536-well, white, solid-bottom, TC-treated plates (Greiner Bio One) using a multidrop dispenser and incubated at 37 degrees C, 5% CO2, under a humidified atmosphere for 5 hours. Twenty-three nanoliters of compounds and controls (neutral control DMSO or positive control bortezomib at final concentration of 2.3 µM) were subsequently transferred by Kalypsys pintool. For primary screens, the MIPE collection was tested at 11-point dilutions (final concentrations range from 0.78 nM to 46 µM) and the NPC collection at 8-point dilutions (final concentrations range from 0.59 nM to 46 µM). Compounds tested in follow-up screens were assayed at 11-point dilutions. Cells were incubated for 48 hours, followed by addition of 3 µL of CellTiter-Glo (Promega). After a 15 min incubation at room temperature, samples were analyzed for luminescence intensity using a ViewLux High-throughput CCD imager equipped with clear filters.
# Potency means the concentration at half of the fitted maximal effect.
Compound,Potency,"activity change, negative = cytotoxic"
CCN1CCN(C(=O)N[C@@H](C(=O)N[C@@H]2C(=O)N3[C@@H]2SC(C)(C)[C@H]3C(=O)O)c2ccccc2)C(=O)C1=O,inactive,
CC(=O)N(CC(=O)N(C)C)c1ccccc1,inactive,
CC(C)(C)NCC(O)COc1ccccc1OCC1CCCO1 (stereo not given),inactive,
CC(Oc1c(Cl)cccc1Cl)C1=NCCN1 (stereo not given),inactive,
O=C(c1ccccc1)c1ccccc1,inactive,
CCOC(=O)C(=O)CCCCCCl,inactive,
COCCc1ccccn1,inactive,
CN(C)CCCOC1(Cc2ccccc2)CCCCCC1,inactive,
Cc1c(F)cc2c(=O)c(C(=O)O)cn3c2c1CCC3C (stereo not given),inactive,
COC(=O)/C=C(/C)N,inactive,
CN1Cc2cc(C(=O)N3CCC(C4CCNCC4)CC3)ccc2N[C@@H](CC(=O)O)C1=O,inactive,
CCOC(=O)O[C@]1(C(=O)OCCl)CC[C@H]2[C@@H]3CCC4=CC(=O)C=C[C@]4(C)[C@H]3[C@@H](O)C[C@@]21C,inactive,
O=C1CC2(CCCC2)CC(=O)N1,inactive,
O=P(O)(O)OCC(O)CO (stereo not given),inactive,
Cc1ncc([N+](=O)[O-])n1C,inactive,
CC(=O)[C@@]1(O)CC[C@H]2[C@@H]3C[C@H](C)C4=CC(=O)CC[C@]4(C)[C@H]3CC[C@@]21C,inactive,
CCN(CC)C(=O)C1CN2CCc3cc(OC)c(OC)cc3C2CC1OC(C)=O (stereo not given),inactive,
CCCCC(CC)COC(=O)c1ccccc1C(=O)O (stereo not given),inactive,
O=C1NC(c2ccccc2)(c2ccccc2)C(=O)N1COP(=O)(O)O,inactive,
CN(C(=O)C(Cl)Cl)c1ccc(OC(=O)c2ccco2)cc1,inactive,

Compound,Potency,"activity change, negative = cytotoxic"
CCN(CC)CCN,inactive,
Cc1ccc(-c2ccccc2C#N)cc1,inactive,
CC(C)=CCNc1ncnc2c1ncn2[C@@H]1O[C@H](CO)[C@@H](O)[C@H]1O,13.3 µM (active),
CC1CN(c2cc3c(cc2F)c(=O)c(C(=O)O)cn3-c2ccc(F)cc2F)CCN1 (stereo not given),,-4.55% [at 4.84 µM] (inactive)
COC(=O)CCCCC(CCSS/C(CCO)=C(\C)N(C=O)Cc1cnc(C)nc1N)SC(C)=O (stereo not given),inactive,
Nc1ccc(O)cc1,inactive,
C[C@@H]1C[C@H]2[C@@H]3CCC4=CC(=O)C=C[C@]4(C)[C@@]3(F)[C@@H](O)C[C@]2(C)[C@@]1(O)C(=O)COC(=O)c1ccncc1,inactive,
O=C1Nc2cc(Cl)ccc2Oc2ccccc21,inactive,
O=C1CCCc2c(O)cccc21,inactive,
O=C(O)[C@H](O)[C@@H](O)[C@H](O[C@@H]1O[C@H](CO)[C@H](O)[C@H](O)[C@H]1O)[C@H](O)CO,inactive,
CC(C)=CCC/C(C)=C/CC/C(C)=C/CCC(=O)OC/C=C(\C)CCC=C(C)C,inactive,
O=C(CO)[C@@H](O)[C@H](O)[C@@H](O)CO,inactive,
O=[N+]([O-])c1ccc(O)c2ncccc12,5.31 µM (active),
CCCC(=O)c1cc(O)c(O)cc1O,inactive,
CC(=O)N(CC(O)CO)c1c(I)c(C(=O)NCCO)c(I)c(C(=O)NCC(O)CO)c1I (stereo not given),inactive,
CCN1C(=O)c2ccccc2C1Nc1ccc(OCCN2CCCCC2)cc1 (stereo not given),inactive,
O=C(O)c1[nH]n(-c2ccc(S(=O)(=O)O)cc2)c(=O)c1N=Nc1ccc(S(=O)(=O)O)cc1,inactive,
Cc1oc(-c2ccccc2)nc1CCC(=O)c1ccc(CC2SC(=O)NC2=O)cc1 (stereo not given),inactive,
COC(=O)c1c(Cl)c(Cl)c(C(=O)OC)c(Cl)c1Cl,inactive,
C#Cc1ccc(-c2ccccc2F)cc1,inactive,
